40 compounds from PubChem BioAssay (Tox21) can be followed below.

Inconclusive results are not listed. A call without a number means that no potency is given here. Values without a mark were called inactive. Calls of active or inactive are those of the source. Calls come from the whole dose curve.
Potency is the fitted concentration of half-maximal effect.

For the assay, the target named is Beta-2 adrenergic receptor (Homo sapiens) (UniProt P07550). Briefly: Adrenergic beta2 receptor (ADRB2) small molecule antagonists, cell-based qHTS assay (AID 1963592). Note: nearly all actives have a fitted effect of over 50% in size. The note with it: CHO-ADRB2 cells, isoproterenol-stimulated cAMP HTRF ratio, 0.5 h; series mostly up to 92.4 µM. An excerpt: U.S. Tox21 Program National Center for Advancing Translational Sciences [NCATS] Division of Preclinical Innovation [DPI] U.S. Environmental Protection Agency [EPA] National Institutes of Environmental Health Sciences [NIEHS] National Toxicology Program [NTP] U.S. Food and Drug Administration [FDA] Tox21 Assay Overview: Beta adrenergic receptors (Beta-ARs) belong to the G-protein coupled receptor (GPCR) superfamily, includes three subtypes - beta1, beta2, and beta3. Beta1-AR is the predominant receptor subtype expressed in the heart, and beta2-AR is expressed in the kidney, lung, blood vessel and in the heart, and beta3 is found in the adipocytes. Beta1 and 2 ARs couple to Gs protein and elevate cyclic adenosine mono phosphate (cAMP), which activates protein kinase A and leads to the downstream signaling responsible for the physiological actions. Beta-AR agonists or antagonists are the most prescribed therapeutic agents for heart failure and asthma, and these were one of the first target receptors for the rational drug design. Tox21 10K compound library was screened using the cAMP-Gs dynamic assay (Cisbio Bioassays, Shelton, CT) to identify agonists/antagonists of the Gs-coupled human adrenergic, beta2 receptor (ADRB2) in the CHO-ADRB2 cell line (Codex BioSolutions, Inc. Gaithersburg, MD), which stably over-expresses ADRB2. The principle of cAMP-Gs dynamic assay is based on HTRF technology, which facilitates the fluorescence resonance energy transfer (FRET) between donor Europium cryptate and acceptor d2-labeled cAMP. The cAMP generated within cells competes with the red acceptor, d2-labled cAMP, for binding to the monoclonal anti-cAMP-cryptate (Europium donor). An increase in intracellular cAMP leads to the disruption of FRET signal, and the signal is inversely proportional to the cAMP concentration. Propranolol HCl (Sigma-Aldrich, St. Louis, MO) was used as a positive control in the screening.
Chain of Beta-2 adrenergic receptor (Homo sapiens) (P07550 whole entry, looked up): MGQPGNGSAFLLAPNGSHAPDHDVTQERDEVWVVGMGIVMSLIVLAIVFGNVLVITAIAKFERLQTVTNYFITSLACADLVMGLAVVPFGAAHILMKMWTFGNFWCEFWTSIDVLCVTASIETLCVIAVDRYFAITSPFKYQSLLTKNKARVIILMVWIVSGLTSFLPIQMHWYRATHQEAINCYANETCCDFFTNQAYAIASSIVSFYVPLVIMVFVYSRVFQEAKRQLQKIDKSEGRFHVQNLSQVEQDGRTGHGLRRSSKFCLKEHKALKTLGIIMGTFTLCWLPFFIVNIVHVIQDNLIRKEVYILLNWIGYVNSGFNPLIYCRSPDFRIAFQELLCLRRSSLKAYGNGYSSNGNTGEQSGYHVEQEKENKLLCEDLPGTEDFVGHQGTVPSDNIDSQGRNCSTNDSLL
Tox21 Assay Protocol Summary: CHO-ADRB2 cells were dispensed at 1,000/well in 4uL assay medium into white/solid 1536-well plates (Greiner Bio-One North America Inc., Monroe, NC) using a Multidrop Combi dispenser (ThermoFisher Scientific, Waltham, MA). The assay plates were incubated at 37C and 5% CO2 for an overnight (18-20hr). Then positive control and test compounds dissolved in DMSO were transferred to the assay plates at 23nL using a Pintool station (Wako, San Diego, CA). Following the compound and positive control transfer, 1uL agonist-stimulation mix containing 1nM Isoproterenol HCl, 100uM IBMX and 25uM Ro-20-1724 was added to each well of the assay plates using BioRAPTR Flying Reagent Dispenser (FRD, Beckman Coulter, Brea, CA). The assay plates were incubated at room temperature for 0.5hr. Then 2.5ul each d2-labled cAMP and anti-cAMP-cryptate solutions were added separately to each well of the assay plates using an FRD and the assay plates were incubated at room temperature for 1hr. The fluorescence signal was measured at two different wavelengths (665nm and 615nm) using an Envision plate reader (Perkin Elmer, Shelton, CT). Data were expressed as the ratio of 665 nm/615 nm.
In general terms: In qHTS, concentration-response curves come from the screen itself.
In the case of `CCCCCCCC#N`, the Potency entry was “inactive”. The same measure, in the same setting: for `CCCCCCCCCCCC(=O)OCC(O)CO` (stereo not given) the value was “inactive”; for `Nc1ccn([C@@H]2O[C@H](CO)[C@@H](O)[C@@H]2O)c(=O)n1`, “inactive”; for `Cn1cnc2c(=O)[nH]c(N)nc21`, “inactive”. For `CCCCCCCCCCCCCOS(=O)(=O)O`, the Potency entry was “inactive”.

`COc1ccccc1N1CCN(CC(O)COc2cccc3ccccc23)CC1` (stereo not given): the Potency was 2.11 µM (active). In the case of `C/C=C1\[C@H]2C=C(C)C[C@]1(N)c1ccc(=O)[nH]c1C2`, the Potency result is “inactive”.

On to `O=C(OCC(COC(=O)c1cccnc1)(COC(=O)c1cccnc1)COC(=O)c1cccnc1)c1cccnc1`, for which the Potency result was “inactive”. Same read-out and setting: for `C#C[C@]1(O)CC[C@H]2[C@@H]3[C@H](C)CC4=C(CCC(=O)C4)[C@H]3CC[C@@]21C` the value was 23.7 µM (active); for `Cn1cc(C(=O)[C@@H]2CCc3nc[nH]c3C2)c2ccccc21`, “inactive”. Take `COC(=O)CCS`: the Potency result is “inactive”. In the case of `C=C/C=C/C=C/CCCCC`, the activity change, negative = inhibition was 4.38% [at 19 µM]. As for `CC(=O)c1ccc(C)cc1`, the Potency entry is “inactive”. Consider `CCCCCC(C)OC(=O)COc1ccc(Cl)c2cccnc12` (stereo not given), for which the Potency result was “inactive”.

`COC(C)(C)CC(C)=O`: the Potency result is “inactive”. `C/C=C(\C)C(C)=O`: the Potency result is “inactive”. On the same count and under the same terms, for `Cc1nn(C)c(Oc2ccccc2)c1/C=N/OCc1ccc(C(=O)OC(C)(C)C)cc1` the value was “inactive”; for `CC(O)C1CCCCC1` (stereo not given), “inactive”; for `CC(C)CCC(=O)CCC(C)C`, “inactive”. Same read-out and setting: the same measure for `O=P(O)(O)OP(=O)(O)O`: “inactive”; for `C=C1CC[C@H](O)CC1=C/C=C1\CCC[C@]2(C)[C@@H]([C@H](C)/C=C/[C@H](C)C(C)C)CC[C@@H]12`: “inactive”; for `COC(=O)CC(C)=O`: “inactive”. For the compound `Cc1cc(CCN2CCN(c3nsc4ccccc34)CC2)cc2c1NC(=O)CC2(C)C`, the Potency was 34.4 µM (active).

Regarding `O=C(O)c1ccc(O)c(O)c1`, the Potency entry was “inactive”. The same measure, in the same setting: the same measure for `CC(COc1ccccc1)NN` (stereo not given): “inactive”; for `Nc1ccc(N=Nc2ccc(N)cc2)cc1`: “inactive”.

Consider `C[C@H]1O[C@@H](O[C@H]2[C@@H](O)C[C@H](O[C@H]3[C@@H](O)C[C@H](O[C@H]4CC[C@@]5(C)[C@H](CC[C@@H]6[C@@H]5C[C@@H](O)[C@]5(C)[C@@H](C7=CC(=O)OC7)CC[C@]65O)C4)O[C@@H]3C)O[C@@H]2C)C[C@H](O)[C@@H]1O`, for which the Potency result is “inactive”. Same read-out and setting: for `CCCC(=O)OC(C)(C)Cc1ccccc1` the value was “inactive”; for `C=C(C)C(=O)OCCOC(=O)CC(C)=O`, “inactive”; for `CCCCCCCCCCCCC1CO1` (stereo not given), “inactive”. `O=C(O)CN(CCOCCOCCN(CC(=O)O)CC(=O)O)CC(=O)O`: the activity change, negative = inhibition is 0.881% [at 0.349 µM].

For `S=C([S-])NCCNC(=S)[S-].[Mn+2]`, the Potency entry was “inactive”. Same read-out and setting: the same measure for `O=C(N/N=C/c1ccccc1O)c1ccncc1`: “inactive”.

As to `O=[N+]([O-])c1ccc(O)cc1`, the Potency entry was “inactive”. On to `CC(C)c1ccccc1`, for which the Potency entry is “inactive”. For `CC[C@@]1(O)C(=O)OCc2c1cc1n(c2=O)Cc2cc3c(CN(C)C)c(O)ccc3nc2-1`, the Potency result is “inactive”. Still for that read-out and setting: for `O=C(Nc1ccccc1)OCC(CN1CCCCC1)OC(=O)Nc1ccccc1` (stereo not given) the value was “inactive”; for `Cc1cc(O)c2c(c1)C(=O)c1cc(O)cc(O)c1C2=O`, “inactive”; for `O=c1[nH]c(=O)n([C@H]2C[C@H](O)[C@@H](CO)O2)cc1F`, “inactive”. Take `CN1CCC(N(Cc2cccs2)c2ccccc2)CC1`: the Potency entry is “inactive”.
